From PubChem BioAssay (NCI)
Compounds without any hit were thinned out: in the full panel of roughly 83,000, 20% have a hit.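 Each cell line was grown in a 96-well plate and treated with one concentration of compound for 48 hours. Values below 10 were considered active.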 Activity calls are given as the source filed them.

Each compound was assayed on SN12C renal (assay: NCI-60 one-dose screen, 48 h (100 = growth as untreated, 0 = no growth, -100 = all killed)). Conditions: 10 µM unless noted.
With `O=C(Nc1ccc(I)cc1)c1cc([N+](=O)[O-])ccc1O` the growth was 34.3% (inactive). With `O=C(CNC(=O)c1cccc2ccccc12)Nc1ccccc1Oc1ccccc1` the growth was 21.8% (inactive). In the case of `O=C(/C=C/CN1CCOCC1)Nc1cc2c(Nc3ccc(F)c(Cl)c3F)ncnc2cc1OCCOC(F)F`, the growth is reported as 34.4% (inactive). `O=C(NCCc1c[nH]c2ccccc12)C1Cc2ccccc2CN1C(=O)c1ccco1` (centres undefined) was tested, and the growth was 111% (inactive). In the case of `Nc1cc2c(cc1N)-c1cc(N)c(N)cc1C2`, the growth is reported as 94.9% (inactive). `COc1ccc(/C(=N\O)c2cc(OC)c(OC)c(OC)c2)c(OC)c1N` was tested, and the growth was 44.4% (inactive). With `CCC(c1ccc(OC)cc1)C(CC)c1ccc(O)c(CN2CCCC2)c1` (centres undefined) the growth was 23.3% (inactive). `CC(C)(C)c1cc(-c2nc3ccc(N4CCN(CCO)CC4)cc3[nH]2)cc(C(C)(C)C)c1O` was tested, and the growth was 85.8% (inactive). For `OCc1c(-c2ccccc2)nc2sccn12`, the growth was 105% (inactive). For `O=C(OCCCCOC(=O)n1cnc2ccccc21)n1cnc2ccccc21`, the growth was 96% (inactive). In the case of `OC1CC2c3ccccc3C1c1ccccc12` (centres undefined), the growth is reported as 106% (inactive).

Each compound was assayed on UO-31 renal in the same assay as above. Conditions: 10 µM unless noted.
For `N#Cc1c(NC(=O)c2ccc([N+](=O)[O-])o2)[n+]([O-])c2cc(F)c(F)cc2[n+]1[O-]`, the growth was 40.8% (inactive). With `CC(C)(C)OC(=O)N1C/C(=C\c2cccs2)C(=O)/C(=C/c2cccs2)C1` the growth was 71.4% (inactive). `CC(Cc1nnc(SCC(=O)Nc2ccc(I)cc2)n1N)c1ccccc1` (centres undefined) was tested, and the growth was 74.1% (inactive). `COC(=O)CC/C(C)=N\Nc1ccc([N+](=O)[O-])cc1` was tested, and the growth was 35.5% (inactive). In the case of `COc1ccccc1OCC(=O)Nc1sc2c(c1C(N)=O)CCC2`, the growth is reported as 26.5% (inactive). `CC(=O)N1Cc2ccccc2C(C)Cc2cc(Cl)ccc21` (centres undefined) was tested, and the growth was 97.8% (inactive). `COc1ccc(/C(=N/O)c2cc(OC)c(OC)c(OC)c2)c(OC)c1N` was tested, and the growth was 49.3% (inactive). `CC(C)CCC[C@@H](C)[C@H]1CC[C@H]2[C@@H]3CC[C@H]4C/C(=N/O)CC[C@]4(C)[C@H]3CC[C@]12C` was tested, and the growth was 94.3% (inactive). With `C/C(=N\NC(=O)CC#N)c1cc2cc(Cl)ccc2o1` the growth was 108% (inactive). In the case of `CCC#CC[C@H]1C/C=C2/C(=O)C=C[C@@H]2C/C=C\CCCC(=O)O1`, the growth is reported as -82.7% (active). `Cc1cc(C(=O)O)c(N)c(C)n1` was tested, and the growth was 83.4% (inactive). For `CCCCCCOc1ccc(C2(Cl)c3ccccc3N(C)c3ccccc32)cc1`, the growth was 67.8% (inactive). `CC(C)N(Cc1ccc(CN(C(=O)CCl)C(C)C)cc1)C(=O)CCl` was tested, and the growth was -83.6% (active). In the case of `COc1cc(-n2nc(C(=O)Nc3ccc(C(=O)O)cc3)nc2-c2ccccc2)cc(OC)c1OC`, the growth is reported as 58.6% (inactive). For `NC(=O)NNC(=O)c1ccccc1`, the growth was 89.8% (inactive). In the case of `CC1Cc2c(N(C)C)ncnc2N(C)c2ccc(O)cc21` (centres undefined), the growth is reported as 80.2% (inactive). In the case of `O=S(=O)(NCCCNc1cc(-c2cn(-c3ccccc3)nc2-c2cccc(O)c2)ccn1)c1ccc(C(F)(F)F)cc1`, the growth is reported as 24.9% (inactive). For `Cc1ccc(S(=O)(=O)N2CCC(C(=O)Nc3ccc(F)cc3F)CC2)cc1`, the growth was 37.6% (inactive). For `COc1ccc2c(c1)NC(=O)CN2c1nc(NC2CC2)nc2ccccc12`, the growth was 28.7% (inactive). `C=C1C(=O)O[C@H]2[C@H]1CC/C(COC(=O)NCCc1cccc(OC)c1)=C\CC[C@@]1(C)O[C@@H]21` was tested, and the growth was 32% (inactive). `COc1cc(-c2csc(NC(=O)c3cc(C(F)(F)F)cc(C(F)(F)F)c3)n2)cc(OC)c1OC` was tested, and the growth was 21.3% (inactive). For `Clc1nc(Cl)c2ncn(C/C=C/Cn3cnc4c(Cl)nc(Cl)nc43)c2n1`, the growth was 5.99% (active). `Cc1ccc2c(c1)C(C)Cc1c(ncnc1-n1cnc3ccccc31)N2C` (centres undefined) was tested, and the growth was 40.1% (inactive). `CCN(CC)S(=O)(=O)c1ccc2[nH]c(=O)cc(C(=O)Nc3ccc(OC)cc3OC)c2c1` was tested, and the growth was 108% (inactive). `COC(=O)CCCCCN=Cc1c(O)c(O)c(C(C)C)c2cc(C)c(-c3c(C)cc4c(C(C)C)c(O)c(O)c(C=NCCCCCC(=O)OC)c4c3O)c(O)c12` was tested, and the growth was 19.5% (inactive). In the case of `CCC(=O)Oc1ccc2c(c1)CC[C@@H]1[C@@H]2CC[C@]2(C)C[C@H](OC(=O)CC)C[C@@H]12`, the growth is reported as 71.7% (inactive). `C=C1C(=O)O[C@H]2[C@H]1CC/C(COC(=O)NCc1cc(OC)cc(OC)c1)=C\CC[C@@]1(C)O[C@@H]21` was tested, and the growth was -58.4% (active). In the case of `O=C(Nc1ccc(I)cc1)c1cc([N+](=O)[O-])ccc1O`, the growth is reported as 22.5% (inactive). With `O=C(CNC(=O)c1cccc2ccccc12)Nc1ccccc1Oc1ccccc1` the growth was 33.8% (inactive). `O=C(/C=C/CN1CCOCC1)Nc1cc2c(Nc3ccc(F)c(Cl)c3F)ncnc2cc1OCCOC(F)F` was tested, and the growth was 22.9% (inactive). For `O=C(NCCc1c[nH]c2ccccc12)C1Cc2ccccc2CN1C(=O)c1ccco1` (centres undefined), the growth was 53.5% (inactive). With `Nc1cc2c(cc1N)-c1cc(N)c(N)cc1C2` the growth was 53.9% (inactive). With `COc1ccc(/C(=N\O)c2cc(OC)c(OC)c(OC)c2)c(OC)c1N` the growth was 50.3% (inactive). In the case of `CCC(c1ccc(OC)cc1)C(CC)c1ccc(O)c(CN2CCCC2)c1` (centres undefined), the growth is reported as 15% (inactive). `CC(C)(C)c1cc(-c2nc3ccc(N4CCN(CCO)CC4)cc3[nH]2)cc(C(C)(C)C)c1O` was tested, and the growth was 72.4% (inactive). In the case of `OCc1c(-c2ccccc2)nc2sccn12`, the growth is reported as 94.8% (inactive). `O=C(OCCCCOC(=O)n1cnc2ccccc21)n1cnc2ccccc21` was tested, and the growth was 78.9% (inactive). With `OC1CC2c3ccccc3C1c1ccccc12` (centres undefined) the growth was 95.7% (inactive).
